Reference: PubChem BioAssay (NCATS)
Results filed as inconclusive are left out. Where a call stands in place of a potency, no number is given. A number with no mark means an inactive call. The source made the active and inactive calls. Calls come from the whole dose curve; as a rule, active = well fitted curve in the direction sought with a large enough effect; inconclusive = small, poorly fitted or top-dose-only effect, or another doubt; inactive = no such curve, though single readings can be large; an effect the other way counts as inactive or inconclusive.

Assays:
[1] = target: Rap guanine nucleotide exchange factor 3 (Homo sapiens) (UniProt O95398); experiment: Confirmatory qHTS for antagonist of cAMP-regulated guanine nucleotide exchange factor 3 (EPAC1) (AID 1645880); conditions: EPAC1 Rap1B-BODIPY-GDP exchange, fluorescence; activity, negative = inhibition: at 115 µM (top of the series); note: nearly all actives have a fitted effect of over 55% in size; note: potency is the fitted concentration of half-maximal effect
Outline: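 Nucleotide exchange uses 100 nM EPAC1, 250 nM RAP1B-BODIPY-GDP and 50 uM GDP, with compounds in a concentration-titration series. After 5 min at room temperature, fluorescence (480 nm ex/540 nm em) is read every 5 min for 30 min. Data are normalized to control ATA and DMSO.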

[2] = target: Rap guanine nucleotide exchange factor 3 (Homo sapiens) (UniProt O95398); experiment: Confirmatory qHTS for agonist of cAMP-regulated guanine nucleotide exchange factor 3 (EPAC1) (AID 1645881);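 note: EPAC1 catalysed release of BODIPY-GDP from Rap1B seen as fluorescence loss; nearly all actives have a fitted effect of over 75% in size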
[3] = target: Rap guanine nucleotide exchange factor 3 (Homo sapiens) (UniProt O95398); experiment: Counterscreen qHTS for antagonist of cAMP-regulated guanine nucleotide exchange factor 3 (EPAC1) (AID 1645888);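 note: fluorescence loss as bound BODIPY-GDP is released from Rap1B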
Outline: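 Rap1B-BODIPY-GDP 250 nM + GDP 50 uM; cpds 7-pt, final 9.74 nM–152 uM (activator mode) or from 7.32 nM upwards (inhibitor mode); RT; FI 480/540 nm at 5 and 30 min, then ± cAMP, reread.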

Chain of Rap guanine nucleotide exchange factor 3 (Homo sapiens) (O95398 whole entry, looked up): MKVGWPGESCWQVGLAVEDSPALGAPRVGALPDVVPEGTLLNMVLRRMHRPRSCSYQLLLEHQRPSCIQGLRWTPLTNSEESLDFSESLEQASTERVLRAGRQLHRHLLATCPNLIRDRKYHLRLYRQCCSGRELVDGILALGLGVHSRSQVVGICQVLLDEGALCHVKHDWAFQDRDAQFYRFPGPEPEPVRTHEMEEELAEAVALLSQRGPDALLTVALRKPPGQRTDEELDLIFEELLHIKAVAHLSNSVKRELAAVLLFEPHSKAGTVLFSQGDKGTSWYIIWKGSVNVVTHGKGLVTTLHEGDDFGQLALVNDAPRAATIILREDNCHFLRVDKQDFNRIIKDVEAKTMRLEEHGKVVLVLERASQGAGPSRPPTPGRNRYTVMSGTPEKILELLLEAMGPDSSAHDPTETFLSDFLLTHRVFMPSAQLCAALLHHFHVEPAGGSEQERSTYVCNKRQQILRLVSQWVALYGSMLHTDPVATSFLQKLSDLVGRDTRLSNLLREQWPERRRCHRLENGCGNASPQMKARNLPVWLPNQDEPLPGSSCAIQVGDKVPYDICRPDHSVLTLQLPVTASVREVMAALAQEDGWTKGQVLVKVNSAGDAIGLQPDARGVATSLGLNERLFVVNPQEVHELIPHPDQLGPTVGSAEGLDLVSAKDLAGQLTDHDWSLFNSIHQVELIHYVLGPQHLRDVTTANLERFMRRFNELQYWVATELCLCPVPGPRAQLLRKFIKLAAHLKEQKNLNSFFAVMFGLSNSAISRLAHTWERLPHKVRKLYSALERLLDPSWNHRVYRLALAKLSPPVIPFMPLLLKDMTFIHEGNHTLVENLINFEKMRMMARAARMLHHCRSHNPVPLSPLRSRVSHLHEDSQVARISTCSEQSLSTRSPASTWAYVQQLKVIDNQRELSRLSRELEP

SMILES	Potency [1]	Potency [2]	Potency [3]	activity change, negative = inhibition [3]
CCCCC[C@@H]1C=C(C(=O)O)[C@H](c2ccc(Cl)c(Cl)c2)N1S(=O)(=O)c1ccc(C)cc1	30.1 µM (active)	inactive	inactive	–
Cc1nc(Nc2ccc(Br)cc2Br)c([N+](=O)[O-])c(=O)[nH]1	inactive	inactive	inactive	–
CC(=O)Nc1ccc(NC(=O)C2Cc3c(-c4ccc5c(c4)OCO5)ccnc3O2)cc1 (centres undefined)	inactive	inactive	inactive	–
CCCCn1nnnc1C(c1cc2ccccc2o1)N1CCCC1 (centres undefined)	inactive	inactive	inactive	–
O=C(O)CCNC(=O)c1ccc(NC(=O)C(c2ccccc2)c2ccccc2)cc1	inactive	inactive	inactive	–
COC(=O)c1cn(C(=O)c2ccc(OC)c(OC)c2)c2ccccc12	inactive	inactive	–	-11% [at 30.8 µM]
Cc1ccn2c(-c3csc(NCc4ccccc4)n3)c(C)nc2c1	inactive	inactive	inactive	–
COc1ccc2c(c1)CCc1c(C(=O)N3CCCc4ccccc43)noc1-2	inactive	inactive	inactive	–
CCOc1nc(-c2ccccc2Cl)nc2ccccc12	inactive	inactive	inactive	–
COC(=O)[C@@H]1CC[C@@](C)(c2ccc(OC)cc2)C1(C)C	inactive	inactive	–	8.1% [at 30.8 µM]
Cc1cc2ccccn2c1C(=O)c1ccc(F)cc1	inactive	inactive	inactive	–
CCCCc1c(C)nc2ccccc2c1SCCC#N	inactive	inactive	–	-10% [at 30.8 µM]
CC1CCCN(C2(O)C(=O)Nc3c(C(F)(F)F)cccc32)C1 (centres undefined)	inactive	inactive	–	-14.6% [at 30.8 µM]
O=C(c1ccccc1F)n1c2c(c3ccccc31)CCCC2	inactive	inactive	inactive	–
COC(=O)c1ccc2nc(-c3ccc(F)cc3)c(Cc3ccsc3)n2c1	inactive	inactive	–	-9.08% [at 30.8 µM]
C=CCN(CC=C)Cc1cc(=O)oc2cc(C)cc(C)c12	inactive	inactive	–	-4% [at 30.8 µM]
O=C1OC(c2ccccc2)(c2ccccc2)c2ccsc21	inactive	inactive	inactive	–
CCOc1ccc(S(=O)(=O)N2CCCCC2)c(C)c1C	inactive	inactive	inactive	–
CCn1c(=O)c(C(=O)NNS(=O)(=O)c2ccc(C)cc2)c(O)c2ccccc21	75.7 µM (active)	inactive	inactive	–

SMILES	Potency [1]	Potency [2]	Potency [3]	activity change, negative = inhibition [3]
C=C(C)Cn1c(C)cc(C)c(S(=O)(=O)c2ccccc2C)c1=O	inactive	inactive	–	-6.66% [at 30.8 µM]
COc1ccc(NC(=O)CSc2ccccc2)cc1S(=O)(=O)N1CCCCC1	inactive	inactive	inactive	–
COc1cc(NC(C)=O)ccc1-c1cc2ccccc2oc1=O	inactive	inactive	inactive	–
COc1ccc(Cl)cc1NC(=O)CN1c2ccccc2CC1C (centres undefined)	inactive	inactive	inactive	–
COc1ccc(Cl)cc1NC(=O)CN(C)Cc1ccc(OC)c(OC)c1	inactive	inactive	inactive	–
COc1ccc(C2CC(=O)Oc3cc(C)cc(C)c32)cc1 (centres undefined)	inactive	inactive	inactive	–
CCCCn1nnnc1C(c1cc2ccccc2o1)N1CCN(c2cc(C)nc3ccccc23)CC1 (centres undefined)	inactive	inactive	inactive	–
Cc1oc2cc(Br)c(O)c(Br)c2c1-c1ccccc1	inactive	inactive	inactive	–
COC(=O)c1cn(S(=O)(=O)c2ccccc2)c2ccccc12	inactive	inactive	inactive	–
COc1ccc2ccc3c(c2c1)N=C[C@]1(O3)N(C)c2ccccc2C1(C)C	inactive	inactive	inactive	–
CCc1ccc([C@@H]2CC=C(C(=O)O)[C@H](c3ccc(Cl)cc3)N2S(=O)(=O)c2ccc(C)cc2)cc1	50.1 µM (active)	inactive	–	-9.33% [at 30.8 µM]
Cn1ccc2c(N3CCCCCCC3)cc3c(c21)C1CCC3O1 (centres undefined)	inactive	inactive	inactive	–
COc1ccc2c(c1)CCc1c(C(=O)N(C)c3ccccc3)noc1-2	inactive	inactive	inactive	–
O=c1cc(N2CCCCC2)c(-c2ccccc2)nn1Cc1ccccc1	inactive	inactive	inactive	–
COc1ccc(Nc2cccc3ccccc23)cc1	inactive	inactive	inactive	–
COc1cnc(-c2ccccc2)nc1Sc1ccccc1	inactive	inactive	inactive	–
COc1ccc(C2=CC3=C(Br)C(=O)C(C)(OC(=O)c4cccs4)C(=O)C3=CO2)cc1 (centres undefined)	16.9 µM (active)	inactive	inactive	–
COC(=O)C1=NN(c2ccccc2)C2(S1)SC(C(C)=O)=C(C)N2c1ccccc1 (centres undefined)	inactive	inactive	inactive	–
COc1ccc(C2CC(=O)Oc3ccc(OC)cc32)cc1 (centres undefined)	inactive	inactive	–	-2.08% [at 30.8 µM]
